Source: PubChem BioAssay (National Center for Advancing Translational Sciences (NCATS))
HTT cytoprotect = protects HTT-Q103 PC12 cells, measured by ATP. PC12 HTT-Q103 induced, cytoprotection, ATP luminescence, 40 h. Potency, µM (titrated, usually from 56.4 µM), for inactives: cytoprotection (ATP increase), usual class: activators. actives 0.14% (n = 230,000); also: % of control where 0% means no effect; nearly all actives have a fitted effect of over 45% in size
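Huntington model: PC12 line, ecdysone-inducible HTTQ103 exon1–GFP, tebufenozide 100 nM. Test articles in a dose series. Endpoint luminescence from cellular ATP.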
HTT aggregate = inhibitors of mutant huntingtin aggregate formation in PC12 cells; Potency, µM (highest dose often 46.1 µM), inactives show at the top dose activity change, negative = inhibition, usual class: inhibitors; actives 1.1% (n = 220,000); PC12 HttQ103-GFP aggregates, Acumen cytometry, 40 h; also: % is scaled to controls: 0 for no effect and ±100 for the full control effect; nearly all actives have a fitted effect of over 60% in size
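Multiplexed with ATP-based cell death, this channel scores GFP aggregates in PC12 cells expressing inducible HTTex1-Q103-GFP. Induction used 100 nM tebufenozide; compounds were tested in concentration series.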
L3MBTL1 inh = L3MBTL1 (human) inhibition. actives 0.66% (n = 230,000). Potency, µM (doses to about 57.1 µM), for inactives: at the top dose activity, negative = inhibition, usual class: inhibitors. AlphaScreen L3MBTL1–H3K9me1 peptide binding; also: % is scaled to controls: 0 for no effect and ±100 for the full control effect; nearly all actives have a fitted effect of over 60% in size
Target sequence (Q9Y468 whole entry, looked up): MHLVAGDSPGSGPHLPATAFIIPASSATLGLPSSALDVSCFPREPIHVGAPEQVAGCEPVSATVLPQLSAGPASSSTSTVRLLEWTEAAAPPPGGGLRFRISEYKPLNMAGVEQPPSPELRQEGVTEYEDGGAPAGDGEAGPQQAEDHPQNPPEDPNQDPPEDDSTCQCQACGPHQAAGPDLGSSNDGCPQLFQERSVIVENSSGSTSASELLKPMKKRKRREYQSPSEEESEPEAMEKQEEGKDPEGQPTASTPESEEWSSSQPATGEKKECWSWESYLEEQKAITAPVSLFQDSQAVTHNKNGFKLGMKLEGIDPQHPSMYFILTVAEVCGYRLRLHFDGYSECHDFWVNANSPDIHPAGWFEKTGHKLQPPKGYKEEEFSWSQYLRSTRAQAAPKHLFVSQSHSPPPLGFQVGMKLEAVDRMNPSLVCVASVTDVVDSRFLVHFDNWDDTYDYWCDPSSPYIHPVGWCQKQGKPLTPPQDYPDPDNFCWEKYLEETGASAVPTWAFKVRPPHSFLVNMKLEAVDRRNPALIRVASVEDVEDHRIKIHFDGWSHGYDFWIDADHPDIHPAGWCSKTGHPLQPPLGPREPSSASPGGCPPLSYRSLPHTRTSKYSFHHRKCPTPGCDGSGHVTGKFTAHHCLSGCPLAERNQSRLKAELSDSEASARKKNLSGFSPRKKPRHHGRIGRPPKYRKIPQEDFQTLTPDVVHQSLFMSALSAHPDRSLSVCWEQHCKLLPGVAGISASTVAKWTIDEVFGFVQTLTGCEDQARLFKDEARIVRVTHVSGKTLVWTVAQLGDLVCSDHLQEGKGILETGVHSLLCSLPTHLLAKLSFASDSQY
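AlphaScreen proximity signal between nickel-chelate acceptor and streptavidin donor beads (final 10 ug/mL) reports binding of 50 nM L3MBTL1 to 75 nM biotin-H3 K9me1 peptide; complex incubated with compounds 30 min at room temperature; cefsulodin titration as control.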
KDM4E inh = JMJD2E (human) inhibition. B2RXH2. AID 2147. actives 1.6% (n = 230,000). Potency, µM (top dose mostly 57.1 µM), for inactives: at the highest dose activity change, negative = inhibition, usual class: inhibitors. JMJD2E catalytic domain, FDH-coupled NADH fluorescence (FDH is formaldehyde dehydrogenase);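 also: 0% = wells with enzyme and -100% = buffer wells without enzyme; nearly all actives have a fitted effect of over 50% in size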
Active calls of the source: *; ? = inconclusive; . = no result shown; [ ] = remark or other dose. Compounds with a hit are over-represented: about 1.8% of the library has one in this group of screens. Unless noted, calls follow the shape of the dose curve; as a rule, active = well fitted curve in the direction sought with a large enough effect; inconclusive = small, poorly fitted or top-dose-only effect, or another doubt; inactive = no such curve, though single readings can be large; an effect the other way counts as inactive or inconclusive. Potency is read from the fitted curve at half-maximal effect.

SMILES	HTT cytoprotect	HTT aggregate	L3MBTL1 inh	KDM4E inh
Cc1[nH]n(-c2ccc(Br)cc2)c(=O)c1/C=N/NC(=O)c1ccccc1	.	.	-1%	.
CC(=C/c1ccccc1)/C=N/n1c(-c2ccncc2)n[nH]c1=S	-44%	2µM*	-3%[11.4 µM]	?
C[C@H]1Cc2c(COc3ccccc3)nc3c(c2CO1)CN(C(=O)NCCc1c[nH]c2ccccc12)CC3	-24%[10 µM]	.	.	-4%[11.4 µM]
CC1=C(CC(=O)c2ccc(Cl)cc2)C(=O)c2ccccc2C1=O	-152%	3.5µM*	?	?
CO[C@@H]1COC(=O)CC=C[C@@H](C)[C@@H]2C=C[C@H](O)[C@@H](COC(=O)[C@H](C)NC(=O)CC=C[C@H]1C)O2	2%[10 µM]	.	.	.
CCOC(=O)c1cnc(-n2nc(C)cc2C)nc1Nc1ccccc1OC	-13%	2%	-8%	2%
CCc1ccc(/C=C2\SC(=S)N(CCC(=O)N3CCN(C)CC3)C2=O)cc1	18µM*	12%	1%[11.4 µM]	-4%
CC(C)(C)NC(=O)NC(=O)CSc1nnc(COc2ccccc2Cl)o1	-13%	29%	.	0%
Nc1nc(N)c2nc(CNc3ccc(C(=O)N[C@H](CCC(=O)O)C(=O)O)cc3)cnc2n1	-21%[1.9 µM]	.	.	.
CC1(C)CC(=O)C(N=Nc2ccc(C(F)(F)F)cc2[N+](=O)[O-])=C(O)C1	-8%[10 µM]	8%[9.22 µM]	-16%	13µM*
CO[C@H]1COC(=O)[C@H](C)NC(=O)[C@@H](C)COC(=O)C/C=C\[C@@H]1C	-5%[10 µM]	.	.	.
O=[N+]([O-])c1ccc(O)c(/C=N/Nc2ccccn2)c1	-58%[10 µM]	?	13µM*	?
COc1ccc(CN(C)C(=O)CCl)cc1	?	13µM*	12%	8%
CC(=O)N1CCOc2cc(S(=O)(=O)Nc3c(C)cccc3C(C)C)c(Cl)cc21	.	.	-3%	.
CN(C)C(=O)c1ccc(-c2cc(NCc3cccnc3)ncn2)cc1	-16%	.	.	.
Cc1cc(OI)c(C(C)C)cc1-c1cc(C(C)C)c(OI)cc1C	-13%	22%	.	.
Cc1cc(-c2ccc(N=Nc3c(S(=O)(=O)O)cc4cc(S(=O)(=O)O)cc(N)c4c3O)c(C)c2)ccc1N=Nc1c(S(=O)(=O)O)cc2cc(S(=O)(=O)O)cc(N)c2c1O	-23%	0.02µM*	0.2µM*	.
COc1ccc(C(=O)Oc2c(CN3CCOCC3)cc(Cl)c3cccnc23)cc1	-102%	?	.	?
COc1ccc(CNCc2cccc(Oc3ccccc3)c2)cc1	-54%	2.8µM*	.	?
COC(=O)c1nnc(C(=O)N(C)Cc2ccccc2)c2[nH]c3ccccc3c12	-44%	.	.	1%
C=CCCC(=O)Nc1nc(C)c(-c2csc(Nc3cc(OC)ccc3OC)n2)s1	-106%	10µM*	-25%	?
CC(CC(=O)O)Nc1ccccc1O (stereo not drawn)	8%[10 µM]	17%[9.22 µM]	-5%	20µM*
O=c1cc(-c2ccccc2)oc2cc(O)c(O)c(O)c12	-12%[1.9 µM]	.	16µM*	13µM*
CCC(=O)[C@@]1(C)[C@H](C)C[C@@H]2[C@@H]3CCC4=CC(=O)C=C[C@@]4(C)[C@H]3[C@H](O)C[C@]21C	-89%[17.1 µM]	5%[20.6 µM]	.	1%[25.5 µM]
CC(C)CCC[C@@H](C)[C@H]1CC[C@H]2[C@@H]3CC=C4C[C@@H](O)CC[C@]4(C)[C@H]3CC[C@]12C	?	4%	.	.
SMILES	HTT cytoprotect	HTT aggregate	L3MBTL1 inh	KDM4E inh
Cc1nn(C)c(C)c1CN(C)S(=O)(=O)c1ccc2ccccc2c1	?	7.9µM*	-3%	-5%
O=C1N=C(N2CCN(c3ccccc3)CC2)S/C1=C/c1cccs1	-1%[10 µM]	-14%	?	4%
CCNc1ncc2nc(-c3cccs3)c(=O)n(Cc3cccc(OC)c3)c2n1	-25%	.	.	.
CCOC(=S)SCC(=O)Nc1nc(C)c(C)s1	6%[10 µM]	-17%[9.22 µM]	.	-12%
CC1=C(/C=C/C(C)=C/C=C/C(C)=C/C=C/C=C(C)/C=C/C=C(C)/C=C/C2=C(C)C(=O)C(O)CC2(C)C)C(C)(C)CC(O)C1=O (stereo not drawn)	.	.	.	11%
Cc1ccc(NC(=S)N(C)Cc2cn(C)c3ccccc23)cc1	8%[10 µM]	35µM*	-5%	7%
CC(C)CNC(=O)COC(=O)c1c2c(nc3ccccc13)/C(=C/c1cccs1)CC2	-19%[10 µM]	5.6µM*	?	?
O=C(NNC(=O)C1CCN(S(=O)(=O)c2ccc(Cl)cc2)CC1)c1ccc(S(=O)(=O)N2CCCCC2)cc1	10%[10 µM]	25µM*	6%	11%
CN(C)c1ncc2nc(-c3ccccc3)c(=O)n(-c3ccccc3)c2n1	-27%	.	.	.
COc1ncc2nc(-c3ccc(F)cc3)c(=O)n(Cc3cccs3)c2n1	-29%	.	.	.
C(=C\c1ccco1)/C=N/n1cnnc1	-4%	28%	?	14µM*
Oc1ccc(/C=N/Nc2cc(N3CCOCC3)nc(N3CCOCC3)n2)cc1O	-21%[10 µM]	-22%	-7%	28µM*
Cc1ccc(S(=O)(=O)C2C(=O)N(C)C3(C)CC2c2ccccc2O3)cc1C (stereo not drawn)	4µM*	?	-4%	20%
S=C(Nc1ccc2nsnc2c1)N1CCCCC1	.	-27%	-1%	11µM*
FC(F)(F)c1ccccc1-c1ccc2ncnc(NC3CC3)c2c1	-33%	.	.	.
C/C(=N\NC(=O)CSCc1ccc([N+](=O)[O-])cc1)c1ccccc1O	.	10µM*	-2%	25µM*
Cc1cc(O)ccc1Nc1nc2ccccc2nc1Nc1ccc(O)cc1C	-2%	25%	-11%	25µM*
COc1ccc(C(=O)c2c(C(F)(F)F)oc3c2C(=O)c2ccccc2C3=O)cc1	-85%	3.2µM*	.	-1%
CC1=CC(C)(C)N2C(=O)C(=Nc3ccc(O)cc3)c3cccc1c32	8%[10 µM]	5%[9.22 µM]	11µM*	13µM*
N#CC(C#N)=C(Nc1ccc(F)cc1)SCc1cccc(Br)c1	-64%[10 µM]	2.2µM*	-14%	-5%
CCNC(=O)C(=O)N/N=C/c1cc([N+](=O)[O-])ccc1O	-40%	?	.	25µM*
CCNc1ccccc(C(=O)/C=C/c2ccc3c(c2)OCO3)c1=O	5%	?	.	20µM*
CC(=O)N/N=C/c1ccc([N+](=O)[O-])o1	-367%	32µM*	.	.
COc1cccc([C@@H]2Oc3ccc(OC)cc3C[C@H]2OC(=O)Nc2ccc(OC(F)F)cc2)c1	-15%	.	.	-1%
COc1cc(/C=C(\C#N)C(=O)c2ccc(O)c(O)c2)cc(I)c1O	0%[1.9 µM]	.	0.32µM*	10µM*
S=C(Nc1ccc2nc(-c3ccccn3)c(-c3ccccn3)nc2c1)N1CCCCC1	-61%[10 µM]	?	3%	10%
N/C(=N\OC(=O)COc1ccccc1)c1cccnc1	32%	-10%	27%	4%
Cc1nc(OCc2ccccc2)c2ccccc2n1	-14%	-14%	17%	-4%
CCOC(=O)N/N=C\c1ccc([N+](=O)[O-])o1	-4%	-31%	1%	-1%
Cc1cnc(CNc2cc(-c3ccc(N(C)C)cc3)ncn2)cn1	-59%	.	.	.
